This is a sample that favours compounds with a hit; in the whole collection about 21% have one here.
Pf growth 96h: P. falciparum growth inhibition at 96 hour, primary screen for plastid delayed-death inhibitors. P. falciparum luciferase reporter growth, 96 h. Potency, µM (highest dose often 28.7 µM), most hits filed as inhibitors. hit rate 6.9% among 320,000. AID 504834
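Compounds incubated with erythrocytes infected by luciferase-expressing P. falciparum (2% hematocrit, 0.05% parasitemia final) for 96 hours, 37 C in 5% CO2. Growth inhibition scored as decreased luciferase luminescence.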
Cycloheximide cs: counter-screen for Shiga toxin inhibitors: cycloheximide protein synthesis inhibition. hit rate 12% among 300,000. AID 2314. cell reporter, cycloheximide protein synthesis inhibition counterscreen. max response, %; in the data active = max response mostly above about 13%, no sharp cut-off; inactive = mostly below about 14%; note: read at 38.3 µM for the half of the compounds with a filed dose
Pf growth 48h: P. falciparum growth inhibition at 48 hours (one generation) | P. falciparum luciferase growth in erythrocytes, 48 h | Potency, µM (highest dose often 28.7 µM), usual class: inhibitors | hit rate 5.9% among 310,000 | AID 504832
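In quantitative HTS format, infected erythrocytes bearing luciferase-reporter parasites were treated for a single generation at 37 C. Luminescence after adding detection reagent served as the growth measure.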
HCMV antiviral: blocks human cytomegalovirus replication; HFF cells, HCMV-luciferase reporter, 72 h; hits give low values; activity change, negative = inhibition, % at 57.5 µM; hit rate 4.5% among 410,000; AID 1259415; in the data active = activity change below about -60%; inconclusive = no clear call, values can overlap the other calls; inactive = above about -39%
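HFF cells seeded 16 h at 37C, treated with compounds, infected with luciferase-reporter HCMV at MOI 1 PFU/cell; luciferase read at 72 h post infection, normalized to buffer-only and Salinomycin controls.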
HCV inh: inhibitors of hepatitis C virus infection; Potency, µM (highest dose often 41.8 µM), hits mostly inhibitors; Huh7.5.1 HCVcc-Cre infection, luciferase reporter, 44 h; hit rate 3.4% among 340,000
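Reporter virus HCVcc-Cre (~0.5 moi) infects cells exposed to compound; seeding density 1,000 cells/well with 4 h settling beforehand. Luminescence, 15 sec read, taken 44 h post-infection following a 15 min RT substrate incubation.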
Shiga toxin inh: inhibitors of Shiga toxin in Vero cells; Vero cells, Shiga toxin protein synthesis inhibition reporter; inhibition, % at 38.7 µM; hit rate 9.2% among 290,000; AID 2315; in the data active = inhibition mostly above about 28%, no sharp cut-off; inactive = mostly below about 43%
Each line names hits and unclear results; the compound was inactive in the other large screens. Unless noted, calls come from the whole dose curve; as a rule, active = well fitted inhibition curve with a large enough effect; inconclusive = small, poorly fitted or top-dose-only effect, or another doubt; inactive = no such curve, though single readings can be large or run the other way.

CC1(C(=O)NC2CCCCC2)Cc2ccccc2C(=O)N1Cc1ccc(F)cc1 (centres undefined)	none (no result: Pf growth 96h, Cycloheximide cs, Pf growth 48h, HCV inh, Shiga toxin inh)
CS(=O)(=O)Cc1ccc(C(=O)N2CCCC2c2cccs2)cc1 (centres undefined)	none
CC(NC(=O)c1ccc([N+](=O)[O-])o1)C12CC3CC(CC(C3)C1)C2 (centres undefined)	Cycloheximide cs 34.7, Pf growth 48h 6.57µM, HCMV antiviral inconclusive, Shiga toxin inh 45.4
CC(=O)n1cc(C2CC(=O)OC3=C2CC(=O)C(C)(C)C3)c2ccccc21 (centres undefined)	none (no result: Pf growth 96h, Cycloheximide cs, Pf growth 48h, HCV inh, Shiga toxin inh)
N#Cc1cccnc1N1CCN(C(=O)c2ccco2)CC1	none
C=CCN(CC=C)C(=O)CN1C(=O)NC(Cc2c[nH]c3ccccc23)C1=O (centres undefined)	none
CSCC(=O)N1CCCC(CNC(=O)c2ccccc2Cl)C1 (centres undefined)	Cycloheximide cs 14.6
O=C(c1cccc(OC2CCN(Cc3cccc(OCCO)c3)CC2)c1)N1CCCC1	Pf growth 96h 8.3µM (no result: HCV inh)
C[C@]12CCC3C(CCC4=C(Cl)C(=O)CC[C@@]43C)C1CCC2O (some centres undefined)	Pf growth 96h 10.7µM, Pf growth 48h inconclusive (no result: Cycloheximide cs, HCMV antiviral, HCV inh, Shiga toxin inh)
Nc1ccc(C(=O)OCc2nc3cc4ccccc4cc3[nH]2)cc1	HCMV antiviral -93, Shiga toxin inh 48
C=CCn1c(SCC(=O)NC23CC4CC(CC(C4)C2)C3)nc2cc(C(=O)O)ccc2c1=O	Pf growth 96h 4.7µM, Pf growth 48h 2.9µM, HCMV antiviral inconclusive
CCOC(=O)Cc1csc(NC(=O)c2ccc3c(c2)OCO3)n1	Pf growth 96h inconclusive, Cycloheximide cs 14.9, Shiga toxin inh 40.5
Cc1ccc(NC(=O)c2nnn(Cc3ccccc3)c2N)cc1C	none (no result: Pf growth 96h, Cycloheximide cs, Pf growth 48h, HCV inh, Shiga toxin inh)
Cc1ccc(-c2cc(Cc3ccccn3)c(=O)[nH]n2)cc1	Pf growth 48h inconclusive
Cn1c(=O)c2c(nc(CN3CCN(C(=O)c4ccco4)CC3)n2CCCc2ccccc2)n(C)c1=O	Pf growth 96h 7.4µM (no result: Pf growth 48h)
Clc1ccccc1CN1CCN(/N=C/C=C\c2ccco2)CC1	Cycloheximide cs 16, Shiga toxin inh 69
COC(=O)C1=C(C(=O)OC)[C@]2([C@H]3CCCCN[C@@H](Cc4ccccc4)C(=O)N3Cc3ccccc3)C=C[C@H]1O2	HCMV antiviral -70, HCV inh 11µM (no result: Pf growth 96h, Cycloheximide cs, Pf growth 48h, Shiga toxin inh)
CN(C)c1ccc(O)c2c1CC1CC3[C@@H](N(C)C)C(=O)C(C(N)=O)=C(O)[C@]3(O)C(=O)C1=C2O (some centres undefined)	Pf growth 96h 0.33µM, Pf growth 48h 4.7µM, HCMV antiviral inconclusive
Cc1cc(-c2nnc(SCC(=O)N3C(C)CCCC3C)o2)no1 (centres undefined)	none (no result: Pf growth 96h)
COC(=O)C1=C(c2ccc(F)cc2OCc2ccccc2)C[C@@H]2CC[C@H]1N2C(=O)NC1CCCCC1	Pf growth 96h 15µM, Pf growth 48h inconclusive (no result: Cycloheximide cs, Shiga toxin inh)
COCCNc1nc(SCc2ccccc2)nc2sc3c(c12)CCC3	Pf growth 96h inconclusive, Pf growth 48h inconclusive, HCV inh inconclusive
Cc1cc(C)c(NC2=NCCS2)cc1C	HCMV antiviral -89 (no result: Pf growth 96h, Cycloheximide cs, Pf growth 48h, HCV inh, Shiga toxin inh)
CC(C)C(=O)O/N=C(\N)c1ccccn1	none
Cc1ccsc1/C=N\NC(=O)c1cc(C(C)(C)C)[nH]n1	Pf growth 96h inconclusive, Cycloheximide cs 23.6, Shiga toxin inh 104.2
CCn1c(=N)c(C(=O)NCc2ccccc2)cc2c(=O)n3cccc(C)c3nc21	none (no result: Pf growth 96h, Cycloheximide cs, Pf growth 48h, HCV inh, Shiga toxin inh)
COC(=O)c1cc(-c2cccs2)nn1-c1ccccc1	Pf growth 48h inconclusive
COCCNC(=O)c1ccc2c3n(nc2c1)-c1ccccc1CO3	Cycloheximide cs 30.2, Shiga toxin inh 41.4
Cc1cc(C)c(S(=O)(=O)Nc2cc(SCC(=O)O)c(O)c3ccccc23)cc1C	Pf growth 96h 2.6µM, Pf growth 48h 10µM, HCV inh inconclusive (no result: HCMV antiviral)
O=C(NC1CCCCC1)c1ccc([N+](=O)[O-])o1	Cycloheximide cs 42.6, Pf growth 48h 10.4µM, Shiga toxin inh 71.9 (no result: HCMV antiviral)
O=C(CCc1nnc(-c2ccccc2)o1)NCc1c(F)cccc1F	Pf growth 96h 13µM
CC(C)OC(=O)c1cccnc1SCC(=O)Nc1ccc(C(F)(F)F)cc1Cl	none (no result: Pf growth 96h, Cycloheximide cs, Pf growth 48h, HCV inh, Shiga toxin inh)
COc1cccc2cc(-c3nc4ccccc4o3)c(=O)oc12	Pf growth 96h inconclusive, Cycloheximide cs 45.1, Shiga toxin inh 106.5
COc1cc(SC)ccc1C(=O)NCC1CCCCC1	Pf growth 96h inconclusive, Cycloheximide cs 28, Pf growth 48h inconclusive, Shiga toxin inh 75
O=C(Nc1ccon1)c1cc(-c2ccccc2)nc2ccccc12	Pf growth 48h 7.4µM (no result: Pf growth 96h)
Cc1csc(=NC(=O)c2ccccc2)n1Cc1ccco1	HCMV antiviral inconclusive
Cc1cnc(C(=O)OCC(=O)Nc2ncc(Cl)cc2Cl)cn1	none (no result: Cycloheximide cs, Shiga toxin inh)
COC(=O)C1=C(c2ccc(OC(F)(F)F)cc2)C[C@@H]2CC[C@H]1N2C(=O)NCc1cccc2ccccc12	Pf growth 96h 1.9µM, Pf growth 48h 1.7µM, HCV inh 10µM (no result: Cycloheximide cs, Shiga toxin inh)
CCc1ccc(-n2nc3ccc(NC(=O)c4ccc(C#N)cc4F)cc3n2)cc1	none (no result: Pf growth 96h, Cycloheximide cs, Pf growth 48h, HCV inh, Shiga toxin inh)
O=C(NCc1nc(-c2ccc(Cl)cc2)no1)c1ccc2c(c1)OCO2	none
CCOc1cccc(-c2cc(C(=O)Nc3ccon3)c3ccccc3n2)c1	Pf growth 48h 2.1µM, HCV inh inconclusive
Cc1sc(NC(=O)c2ccco2)c(CN2CCC(C)CC2)c1C	Pf growth 96h inconclusive, HCV inh inconclusive (no result: Pf growth 48h)
C/C(=N/NC(=O)c1ccc(Cl)s1)c1cccnc1	none
COC(=O)C1=C(c2ccc(OC(F)(F)F)cc2)C[C@@H]2CC[C@H]1N2C(=O)NCc1cc(C)oc1C(F)(F)F	Pf growth 96h 8.3µM, Pf growth 48h 12µM, HCV inh inconclusive (no result: Cycloheximide cs, Shiga toxin inh)
CCOc1cc(C#N)c(NC(=O)c2cccc(S(=O)(=O)N3CCOCC3)c2)cc1OCC	none (no result: Pf growth 96h, Cycloheximide cs, Pf growth 48h, HCV inh, Shiga toxin inh)
COc1ccccc1NC(=O)Cn1nc2c3cc(F)ccc3n(Cc3cccc(C)c3)cc-2c1=O	none (no result: Pf growth 96h, Cycloheximide cs, Pf growth 48h, HCV inh, Shiga toxin inh)
O=C(N/N=C/c1cccc(F)c1)c1c(O)c2c([nH]c1=O)CCCC2	Cycloheximide cs 25.8, Shiga toxin inh 35.9
O=S(=O)(Nc1nc2ccccc2nc1-[n+]1ccccc1)c1ccc(Cl)cc1	Pf growth 96h inconclusive
C/C(=N/NC(=O)c1ccc(Br)s1)c1ccncc1	Cycloheximide cs 16, HCV inh inconclusive
CN(Cc1ccon1)C(=O)CC1C(=O)NCCN1CC1CCCCC1 (centres undefined)	none

High-throughput results deposited in PubChem BioAssay by National Center for Advancing Translational Sciences (NCATS).
